Here are results for 40 molecules from PubChem BioAssay (NCATS).

A short description of assay [1]: qHTS for Inhibitors of the Functional Ribonucleoprotein Complex (vRNP) of Lassa (LASV) Arenavirus: LASV Primary Screen - GLuc reporter signal (AID 1347082). Also: nearly all actives have a fitted effect of over 60% in size.
The nature of assay [2]: qHTS for Inhibitors of the Functional Ribonucleoprotein Complex (vRNP) of Lassa (LASV) Arenavirus: Viability assay - alamar blue signal for LASV Primary Screen (AID 1347083). Also: nearly all actives have a fitted effect of over 80% in size.

Inconclusive results are not listed. The source made the active and inactive calls. Calls follow the shape of the full dose curve; tested in HEK293 reporter line.
Potency is read from the fitted curve at half-maximal effect.

Turning to `Clc1ccccc1CN1CCc2sccc2C1`, the Potency entry in assay [1] and in assay [2] was “inactive” in each case.

Take `CCCCC(CC)COC(=O)/C=C/c1ccc(OC)cc1` (stereo not given): the Potency result in assay [1] and in assay [2] was “inactive” each time.

Turning to `Cc1ccc(S(=O)(=O)Nc2cc(Cl)ccc2C(=O)Nc2nc(-c3ccccc3)cs2)cc1`, the Potency result in assay [1] and in assay [2] was “inactive” each time.

For the molecule `Cc1ccccc1-n1c(Cn2cnc3c(N)ncnc32)nc2cccc(C)c2c1=O`, the Potency was 8630 nM (active) in assay [1] and 1530 nM (active) in assay [2].

Regarding `CN1CC[C@@H](c2c(O)cc(O)c3c(=O)cc(-c4ccccc4Cl)oc23)[C@@H](O)C1`, the Potency in assay [1] is 544 nM (active); in assay [2], 137 nM (active).

Regarding `CCOc1ccc(Cc2cc([C@@H]3O[C@H](CO)[C@@H](O)[C@H](O)[C@@H]3O)ccc2Cl)cc1`, the Potency result in assay [1] and in assay [2] was “inactive” each time.

As for `COc1ccc(CCN(C)CCCOc2ccc(S(=O)(=O)c3[nH]c4ccccc4c3C(C)C)cc2)cc1OC`, the Potency entry in assay [1] and in assay [2] was “inactive” each time.

For `CC(=O)Nc1ccc([C@H](C)C(=O)Nc2ncc(C(C)C)s2)cc1`, the Potency in assay [1] is 3060 nM (active); in assay [2] it was 1220 nM (active).

`Cn1c(Nc2ccc(C(F)(F)F)cc2)nc2cc(Oc3ccnc(-c4ncc(C(F)(F)F)[nH]4)c3)ccc21`: the Potency in assay [1] was 21700 nM (active); in assay [2], 2430 nM (active).

Regarding `CCN(CC)CCOc1ccc(Nc2ncc3cc(-c4c(Cl)cccc4Cl)c(=O)n(C)c3n2)cc1`, the results for the Potency in assay [1] and in assay [2] were 1930 nM (active) and 30.6 nM (active), respectively.

As for `CC(=O)OCCN1C(=O)c2c(C)nc3ccc(S(=O)(=O)N4CCOCC4)cc3c2C1=O`, the Potency entry in assay [1] and in assay [2] was “inactive” each time.

In the case of `CS(=O)(=O)c1cccc(CNc2nc(Nc3ccc4c(c3)CCC(=O)N4)ncc2C(F)(F)F)c1`, in assay [1], the Potency entry was “inactive”. Also, the Potency in assay [2] was 38500 nM (active).

For the molecule `CCOC(=O)c1c(C)n(C)c2ccc(O)cc12`, the Potency result in assay [1] and in assay [2] was “inactive” each time.

As to `COC(=O)c1c(Cl)c(Cl)c(C(=O)OC)c(Cl)c1Cl`, the Potency result in assay [1] and in assay [2] was “inactive” each time.

Turning to `CC(=O)Oc1ccccc1C(=O)O`, the Potency result in assay [1] and in assay [2] was “inactive” each time.

Take `Cn1c2cc(S(C)=O)sc2c2cnn(Cc3cccc(N)c3)c(=O)c21` (stereo not given): the Potency entry in assay [1] and in assay [2] was “inactive” throughout.

For `COc1ccc(CCN2CCN(CCCc3ccccc3)CC2)cc1OC`, the Potency result in assay [1] and in assay [2] was “inactive” throughout.

Regarding `CCc1c(C)[nH]c2c1C(=O)C(CN1CCOCC1)CC2` (stereo not given), the Potency result in assay [1] and in assay [2] was “inactive” in each case.

As for `C/C(=C1\CCOC(=O)S1)N(C=O)Cc1cnc(C)nc1N`, the Potency entry in assay [1] and in assay [2] was “inactive” each time.

For `O=C(O)c1ccccc1NCCc1ccccc1`, the Potency result in assay [1] and in assay [2] was “inactive” each time.

In the case of `COc1cc(S(N)(=O)=O)cc(C(=O)O)c1OC`, the Potency result in assay [1] and in assay [2] was “inactive” throughout.

As to `COc1cc([C@@H]2c3cc4c(cc3[C@@H](O)C3COC(=O)C32)OCO4)cc(OC)c1O` (stereo not given in full), the Potency result in assay [1] was “inactive”. In addition, in assay [2], the Potency is 86.3 nM (active).

On to `N#C[C@H](O[C@@H]1O[C@H](CO[C@@H]2O[C@H](CO)[C@H](O)[C@H](O)[C@H]2O)[C@H](O)[C@H](O)[C@H]1O)c1ccccc1`, for which the Potency in assay [1] is 17200 nM (active); in assay [2], 19300 nM (active).

As to `CCN(CC)CCCCNc1ncc2cc(-c3cc(OC)cc(OC)c3)c(NC(=O)NC(C)(C)C)nc2n1`, the Potency result in assay [1] was “inactive”. Besides, the Potency in assay [2] is 19300 nM (active).

As for `Cc1cccc(C#Cc2ccccc2)n1`, the Potency result in assay [1] and in assay [2] was “inactive” throughout.

Take `CCCCCCCCOc1ccc(C(=O)c2ccccc2)c(O)c1`: the Potency result in assay [1] and in assay [2] was “inactive” in each case.

On to `Cn1cc(-c2ccc3nnc(C(F)(F)c4ccc5ncccc5c4)n3n2)cn1`, for which the Potency result in assay [1] and in assay [2] was “inactive” in each case.

Regarding `CC(C)(C)NCC(O)c1ccc(O)c(CO)c1` (stereo not given), the Potency result in assay [1] and in assay [2] was “inactive” in each case.

For the molecule `COCCn1c2c([n+](Cc3cnccn3)c1C)C(=O)c1ccccc1C2=O`, the Potency in assay [1] and in assay [2] was 109 nM (active) each time.

Turning to `Cn1cc(-c2ccc3nnc(Sc4ccc5ncccc5c4)n3n2)cn1`, the Potency result in assay [1] and in assay [2] was “inactive” in each case.

As to `COc1ccccc1O`, the Potency entry in assay [1] and in assay [2] was “inactive” in each case.

`CN(C(=O)C(Cl)Cl)c1ccc(OC(=O)c2ccco2)cc1`: the Potency result in assay [1] and in assay [2] was “inactive” throughout.

In the case of `COc1c(N2CCNC(C)C2)c(F)cc2c(=O)c(C(=O)O)cn(C3CC3)c12` (stereo not given), the Potency entry in assay [1] and in assay [2] was “inactive” each time.

As for `C[C@H](CN1CCCC1)C(=O)c1ccc(C(F)(F)F)cc1`, the Potency entry in assay [1] and in assay [2] was “inactive” each time.

As for `CN(C)C1CCN(C(=O)c2ccc(NC(=O)Nc3nc(N4CCOCC4)nc(N4CCOCC4)n3)cc2)CC1`, the Potency in assay [1] is 243 nM (active); in assay [2], 68.5 nM (active).

In the case of `CCC(=C(c1ccccc1)c1ccc(OCCN(C)C)cc1)c1ccccc1`, the Potency entry in assay [1] and in assay [2] was “inactive” throughout.

On to `CCCCc1ccc(NS(=O)(=O)c2ccc(C)c(C(=O)N3CCN(c4cccc(C)c4C)CC3)c2)cc1`, for which the Potency result in assay [1] and in assay [2] was “inactive” throughout.

Turning to `CCOc1cc(NC(C)=O)ccc1C(=O)OC`, the Potency entry in assay [1] and in assay [2] was “inactive” in each case.

Regarding `CC[C@@H](C)[C@H](NC(=O)[C@H](CC1CCCCC1)NC(=O)c1ccno1)C(=O)N1CCC2(CCc3ccccc32)CC1`, the Potency result in assay [1] and in assay [2] was “inactive” in each case.

`CC1=C(CO)C(=O)O[C@@H]([C@@H](C)[C@H]2CC[C@H]3[C@@H]4C[C@H]5O[C@]56[C@@H](O)C=CC(=O)[C@]6(C)[C@@H]4CC[C@]23C)C1`: the values for the Potency in assay [1] and in assay [2] were 863 nM (active) and 3060 nM (active), respectively.
